Assay outcomes: PubChem BioAssay, National Center for Advancing Translational Sciences (NCATS)
This is a sample that favours compounds with a hit; in the whole collection about 8.7% have one here.
Sfp PPTase inh – blocks B. subtilis Sfp PPTase activity. Q9F4F7. Biochemical Sfp PPTase activity, qHTS. Potency, µM, without a hit: largest response in the series, negative = inhibition, actives largely listed as inhibitors. 310,000 tested, 3.5% active;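 further: the enzyme is Sfp with the accession as filed and its product quenches rhodamine fluorescence; 0% = enzyme reaction without inhibitor and -100% = no enzyme wells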
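Fluorescence-quenching assay with 15 nM Sfp, 5 uM rhodamine-CoA and 12.5 uM BHQ-2-labelled ybbR peptide in pH 7.6 Hepes/MgCl2 buffer. Enzyme was pre-incubated with compound for 15 min at room temperature. Rate was taken from the 30-min fluorescence change (525/598 nm).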
12-LOX inh – ALOX12 (human) lipoxygenase inhibition; purified 12hLO, xylenol orange hydroperoxide absorbance; Potency, µM (top dose mostly 108 µM), inactives show at the top dose activity change, negative = inhibition, most hits filed as inhibitors; 580,000 tested, 1.1% active; AID 1671190; further: on the % scale 0 is the no-effect control and ±100 the full control effect
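Purified human 12hLO at 150 nM in 25 mM Hepes, 0.01% Triton X-100, pH 7.0, preincubated 15 min at room temperature with compound. Reaction started with 40 uM arachidonic acid, 30 min at room temperature. Hydroperoxide measured by Fe-xylenol orange, 573/405 nm absorbance ratio.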
HP1b binding inh – blocks HP1-beta chromodomain binding to methylated histone tails; P83916; AlphaScreen HP1-beta / biotin-H3K9me3 peptide binding; 390,000 tested, 0.56% active; Potency, µM (highest dose often 114 µM), inactives show at the highest dose activity change, negative = inhibition, hits mostly inhibitors; further: nearly all actives have a fitted effect of over 70% in size
Target sequence (P83916 whole entry, looked up): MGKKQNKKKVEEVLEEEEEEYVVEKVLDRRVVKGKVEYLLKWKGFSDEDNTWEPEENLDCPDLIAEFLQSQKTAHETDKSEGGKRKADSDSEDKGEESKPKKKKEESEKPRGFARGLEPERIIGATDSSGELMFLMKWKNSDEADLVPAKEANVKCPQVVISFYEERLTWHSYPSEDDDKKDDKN
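AlphaScreen: HP1-beta (50 nM) preformed 30 min with biotin-H3(1-18)K9me3 peptide (50 nM) in PBS pH 7.4, 0.01% Tween-20. Compound added for 30 min at RT, then streptavidin donor/nickel chelate acceptor beads (10 ug/mL) for 30 min.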
JMJD2A Tudor – blocks the human JMJD2A Tudor domain; 390,000 tested, 4.4% active; Potency, µM (doses to about 114 µM), for the others: top-dose activity change, negative = inhibition, hits mostly inhibitors; O75164; AlphaScreen JMJD2A-Tudor / H3K4me3 peptide binding; further: on the % scale 0 is the no-effect control and ±100 the full control effect; nearly all actives have a fitted effect of over 50% in size
G9a inh – G9a (human) methyltransferase inhibition; Q96KQ7; G9a H3K9 monomethylation, AlphaScreen, 2 h; Potency, µM (highest dose often 102 µM), inactives show at the highest dose activity, negative = inhibition, hits mostly inhibitors; 350,000 tested, 8.8% active; AID 504332; further: on the % scale 0 is the no-effect control and ±100 the full control effect; nearly all actives have a fitted effect of over 75% in size
Target sequence (Q96KQ7 913-1193 limits assumed): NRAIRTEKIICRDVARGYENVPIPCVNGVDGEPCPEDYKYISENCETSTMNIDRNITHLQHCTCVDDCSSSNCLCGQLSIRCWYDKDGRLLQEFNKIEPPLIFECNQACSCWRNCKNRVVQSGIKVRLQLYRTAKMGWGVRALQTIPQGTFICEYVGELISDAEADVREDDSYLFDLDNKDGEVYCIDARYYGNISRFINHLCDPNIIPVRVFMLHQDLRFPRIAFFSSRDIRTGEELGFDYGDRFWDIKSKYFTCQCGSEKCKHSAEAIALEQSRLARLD
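Readings reflect AlphaScreen signal from monomethyl-H3K9 antibody detection. HMT at 20 nM; substrate b-H3K9 500 nM; cofactor SAM 20 uM; 2 h RT reaction; compounds tested as titrations in qHTS with 15 min preincubation.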
BAZ2B block – inhibitors of human BAZ2B bromodomain. Q9UIF8. AlphaScreen BAZ2B-H3K14Ac peptide displacement. Potency, µM (series often up to 114 µM), for the others: top-dose activity change, negative = inhibition, hits mostly inhibitors. 360,000 tested, 4.4% active. AID 504333; further: on the % scale 0 is the no-effect control and ±100 the full control effect; nearly all actives have a fitted effect of over 60% in size
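AlphaScreen luminescence quantifies BAZ2B engagement of H3K14Ac peptide; the protein and biotinylated peptide are both at 50 nM final, buffer PBS pH 7.4 with 0.01% Tween-20, all steps at room temperature.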
The depositor's hits bear a star; ? = inconclusive; / = no result given; ! = not confirmed by another sample; [ ] = dose if it differs, or a comment. The call rests on the fitted dose curve; in most records, active means well fitted curve in the direction sought with a large enough effect; inconclusive means small, poorly fitted or top-dose-only effect, or another doubt; inactive means no such curve, though single readings can be large; an effect the other way counts as inactive or inconclusive. Potency means the concentration at half of the fitted maximal effect.

SMILES	Sfp PPTase inh	12-LOX inh	HP1b binding inh	JMJD2A Tudor	G9a inh	BAZ2B block
C=CCNc1nc(-c2sc(NC(=O)CC)nc2C)cs1	-17.6%	?	-3.4%	-29.7%	8.91µM*	?
Cc1nnc(NC(=O)CSc2nccn2C)s1	-12.8%	-5.2%	31.6%	-24.6%	?	10.9%
COc1ccc(N2CCN(C(=O)c3ccc(N(C)S(=O)(=O)c4ccc(OC)cc4)cc3)CC2)cc1	-2.9%	7.8%	?	17.8µM*	/	?
O=[N+]([O-])c1ccccc1NCc1c(O)ccc2ccccc12	?	?	?	44.7µM*	?	35.5µM*
CC(C)(C)NC(=O)C(c1ccco1)N(C(=O)c1ccc(CN2CCOCC2)o1)c1ccccc1 (stereo unspecified)	12.5%	4.9%	8.2%	-4.9%	11.2µM*	1.6%
CCOC(=O)C1Nc2ccc(Br)cc2C2C=CCC12 (stereo unspecified)	28.2µM*	?	?	39.8µM*	3.55µM*	44.7µM*
O=C(N/N=C/c1cc(Cl)ccc1O)c1ccc(Br)cc1	6.2%	-15.8%	28.9%	25.1µM*	6.0%[59 µM]	?
O=C(C=C1SCCS1)/C=C/c1ccco1	44.7µM*	?	?	44.7µM*	39.8µM*	50.1µM*
Cc1cc(C(F)(F)F)nc(Sc2nc(C)cc(C)c2C#N)n1	/	-2.3%	/	/	/	/
COC(=O)CCc1sc(NC2CCCCC2)nc1-c1ccc(OC)cc1	-61.9%	?	?	?	12.6µM*	?
Clc1ccc(-c2csc3ncnc(Sc4nnc(C5CC5)o4)c23)cc1	/	1.4%	/	/	/	/
CC1(C)Cc2c(C#N)c(NCCO)nc(-c3ccco3)c2CO1	15.8µM*	?	52.7%	13.2%	39.8µM*	-1.8%
Cc1ccc(NC(=O)CSc2ccc(-c3ccco3)nn2)c(C)c1	56.2µM*	-12.4%	17.1%	-14.4%	-3.4%	1.8%
O=C1CSC2(C(=O)Nc3ccccc32)N1c1ccc(Cl)c(Cl)c1 (stereo unspecified)	/	-31.2%	/	/	/	/
Cc1ccccc1C(=O)N=c1c(C#N)cc2c(=O)n3cccc(C)c3nc2n1Cc1ccco1	50.1µM*	/	/	/	15.1%	6.7%
Cc1ccc(CN2CCSc3ccc(C(=O)Nc4ccc(Cl)cc4)cc32)cc1	/	?	46.9%	-2.3%	8.9%[59 µM]	-8.6%
O=C(Nc1ccccc1)c1ccc(F)cc1F	/	13.1%	35.0%	3.6%	/	/
CC(=O)Oc1ccc2c(C)c(CC(=O)Nc3ccc4c(c3)OCCO4)c(=O)oc2c1	/	0.5%	/	/	/	/
S=c1cn[nH]c2ccccc12	/	39.8µM*	89.1µM*	4.47µM*	/	/
COc1ccccc1Oc1coc2cc(OCc3ccccc3C)ccc2c1=O	/	14.8%	/	/	/	/
COc1ccccc1-c1cc(C(=O)N2CCOCC2)nc2c1cnn2C	/	4.7%[6.33 µM]	/	/	/	/
COc1ccc(-c2noc3c2-c2nc(-c4c(F)cccc4F)sc2CC3)cc1	-16.3%	?	15.4%	-16.8%	31.6µM*	-23.1%
COc1ccc(C(=O)Nc2ccc(-c3n[nH]c(=S)o3)cc2)cc1OC	15.8µM*	?	-24.7%	?	1.58µM*	?
O=C(CNC(=O)c1ccco1)Nc1ccc(N2CCCCCC2)cc1	/	7.3%	-31.8%	?	?	?
COc1ccc(CN(C)c2nc3ccccc3nc2NS(=O)(=O)c2ccccc2)cc1OC	/	-71.0%	/	/	/	/
SMILES	Sfp PPTase inh	12-LOX inh	HP1b binding inh	JMJD2A Tudor	G9a inh	BAZ2B block
CC(=O)N1CCC(=NNc2ncc(C(F)(F)F)cc2Cl)CC1	?	-9.5%	33.4%	-21.9%[57.1 µM]	-17.6%	35.5µM*
O=C(COc1ccc2nc3n(c(=O)c2c1)CCCCC3)NC1CC1	/	-3.4%	/	/	/	/
CC(=O)N1CCC(C(NC(=O)c2ccccc2)C(=O)NCc2ccco2)CC1 (stereo unspecified)	/	31.2%	/	/	/	/
COC(=O)C1=C(N)Oc2cc(C)n(C)c(=O)c2C1c1cccc(OC)c1 (stereo unspecified)	/	9.3%	/	/	/	/
COCCNC(=O)[C@H]1C[C@H](Oc2ccccc2)CN1C(=O)c1ccccc1OC	/	30.5%	/	/	/	/
O=C(O)C1Nc2ccc(Br)cc2C2C=CCC12 (stereo unspecified)	?	/	17.8µM*	20µM*	1.78µM*	3.16µM*
Cn1c(/C(C#N)=C/c2ccc(O)cc2)nc2ccccc21	-6.5%	-24.4%	24.5%	-10.4%	/	-6.5%
Cc1cc(C)n(-c2nnc(NCc3ccc(Cl)cc3)nn2)n1	14.3%	-4.8%	?	39.8µM*	-35.3%	?
Cc1cc(C(=O)NP(=O)(N2CC(C)OC(C)C2)N2CC(C)OC(C)C2)c(C)n1C1CC1 (stereo unspecified)	24.2%	-15.0%	-3.4%	-14.6%	44.7µM*	?
COc1ccc(N2C(=S)NC(C)(C)CC2(C)c2ccc(OC(C)=O)cc2OC(C)=O)cc1 (stereo unspecified)	8.5%	?	10.7%	-21.1%	79.4µM*	?
COC(=O)[C@H]1[C@H]2C[C@@H]3c4[nH]c5cc(OC)ccc5c4CCN3C[C@H]2C[C@@H](OC(=O)c2cc(OC)c(OC)c(OC)c2)[C@@H]1OC	11.7%	-25.4%	?	56.2µM*	22.4µM*!	28.2µM*
Cc1cccnc1NCCNC(=O)c1cc(S(N)(=O)=O)ccc1F	/	17.3%	/	/	/	/
Cc1ccccc1OCc1nc2ccccc2c(=O)n1/N=C/c1ccco1	-4.2%	10.4%	4.3%	-10.5%	?	-30.2%
O=C(O)c1ccc2ncsc2c1	2.9%	44.7µM*	-23.0%	20µM*	?	20µM*
CCn1c(=O)n(CC)c2cc(N3CCCC3)c(NC(=O)c3c(F)cccc3F)cc21	-2.4%	-25.3%	19.9%	7.0%	?	?
Cc1occc1C(=O)N(C)CC1CCCN(CCc2ccc(Cl)cc2)C1 (stereo unspecified)	/	44.7µM*	/	/	/	/
C=C(C)Cn1c(NCC)nc2c1c(=O)n(C)c(=O)n2C	/	4.1%	/	/	/	/
COc1ccc(/C=N/NC(=O)c2ccncc2)cc1[N+](=O)[O-]	9.4%	0.3%	40.2%	1.7%	-2.9%	-16.3%
